This is an account of results in ChEMBL document CHEMBL3988442, “University of Dundee, Small-Polar-MMV Screening Library” (2021).

In assay [1] the target is T1, Aspartate--tRNA(Asp/Asn) ligase (Mycobacterium tuberculosis (strain ATCC 25618 / H37Rv)) (UniProt P9WFW3). Note: in the data most compounds retested in dose-response had high values.
T1 sequence (whole entry): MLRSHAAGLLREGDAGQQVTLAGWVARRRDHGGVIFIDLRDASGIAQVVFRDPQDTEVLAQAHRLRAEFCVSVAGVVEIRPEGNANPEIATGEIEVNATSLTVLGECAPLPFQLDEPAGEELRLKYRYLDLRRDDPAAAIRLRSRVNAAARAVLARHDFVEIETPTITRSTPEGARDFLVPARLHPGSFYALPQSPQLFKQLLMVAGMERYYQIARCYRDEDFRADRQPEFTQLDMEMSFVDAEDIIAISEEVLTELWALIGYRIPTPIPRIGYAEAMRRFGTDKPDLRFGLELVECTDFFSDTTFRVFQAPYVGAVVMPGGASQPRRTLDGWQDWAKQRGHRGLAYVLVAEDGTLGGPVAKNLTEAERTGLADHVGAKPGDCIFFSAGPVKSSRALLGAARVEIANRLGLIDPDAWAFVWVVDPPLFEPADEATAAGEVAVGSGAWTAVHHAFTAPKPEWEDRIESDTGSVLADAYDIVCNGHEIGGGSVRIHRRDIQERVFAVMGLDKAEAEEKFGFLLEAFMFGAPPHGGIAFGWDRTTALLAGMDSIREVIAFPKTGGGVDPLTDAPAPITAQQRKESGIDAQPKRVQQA
Description: Assay for Asp RNA synthetase-1 from Mycobacterium tuberculosis. Particulars: 30 µM. The arrangement: scale not given: direction of the effect not stated beside the values. It counts as functional.

Assay [2] has as its target Shiga toxin 2 (Escherichia coli O157:H7) (UniProt P09385+P09386). Description: E. coli 0.157:H7 Shiga Toxin SOP - stx2 screening assay. It is filed as functional. Also on record: scale not given: direction of the effect not stated beside the values. Particulars: 30 µM.

Turning to `Cc1nccn1CC1CCCN1S(=O)(=O)Cc1ccon1` (stereo not given), the results for the Percent Effect in assay [1] and in assay [2] were -2.34% and -23.9%, respectively.

As for `O=C1OC2(CCNCC2)CN1CC(=O)N1CCCC1c1ccco1` (stereo not given), the Percent Effect was -0.636% in assay [1] and -9.63% in assay [2].

For `Cc1ccc(C(=O)NC2CCN(C(=O)Nc3ccccn3)CC2)o1`, the Percent Effect amounted to 5.16% in assay [1] and 25.6% in assay [2].

`CCOCCCNC(=O)c1cn(CC)nc1C`: the Percent Effect in assay [1] is -4.5%; in assay [2] it was -51.1%.

Turning to `CN(C)CCO[C@H]1CN(Cc2cccc(C#N)c2)[C@@H]2COC[C@H]12`, the Percent Effect in assay [1] is 1.95%; in assay [2], -21.2%.

As to `CCN1CCN(C2CCN(Cc3ncc(C(C)(C)C)o3)CC2)C1=O`, the Percent Effect in assay [1] is -3.69%; in assay [2], 6.2%.

For `Cc1cnn(CCNCc2cccnc2)c1`, the Percent Effect in assay [1] was -0.568%; in assay [2], -3.36%.

Consider `COc1ccc(C(CO)NC(=O)Nc2cccc(C#N)c2)cc1` (stereo not given), for which the results for the Percent Effect in assay [1] and in assay [2] were 3.45% and -32.6%, respectively.

Turning to `CCc1nnc2n1CCN(Cc1csc(-c3ccc(C)o3)n1)C2`, the Percent Effect is 0.544% in assay [1] and -33.1% in assay [2].

As for `CC(C)n1ccnc1CN1CCCN(C(=O)c2cc(Cl)c[nH]2)CC1`, the Percent Effect was 3.35% in assay [1] and -53.1% in assay [2].

With `Cc1nc(-c2ccccc2)sc1C(=O)NCCNc1ncccn1`, the Percent Effect in assay [1] is -2.89%; in assay [2] it was 28.3%.

For the compound `CCn1cc(Br)c(C(=O)NCc2cnn(C)c2)n1`, the Percent Effect in assay [1] was -2.73%; in assay [2], -41.5%.

Turning to `Cc1ccc(S(=O)(=O)Nc2ccc(-n3cccc3C(=O)O)c(C)c2)s1`, the Percent Effect is 4.34% in assay [1] and 18.8% in assay [2].

For the compound `Cc1noc(C2CCN(C(=O)c3c(C)noc3C)CC2)n1`, the Percent Effect in assay [1] is 0.55%; in assay [2], -6.04%.

For the compound `Cc1nc(CN(C)C2CCN(CC(=O)N3CCOCC3)C2)no1` (stereo not given), the Percent Effect was determined as 5.36% in assay [1] and 11.2% in assay [2].

Consider `Cc1ccc(-c2cc(N)c(=O)n(CC(=O)NCC3CCCCC3)n2)s1`, for which the Percent Effect was found to be 7.19% in assay [1] and 2.09% in assay [2].

For the compound `CC1CCN(S(=O)(=O)c2cccn(CC(=O)NC3CCCC3)c2=O)CC1`, the Percent Effect is -2.16% in assay [1] and 1.09% in assay [2].

With `CSc1ccc(Cl)c(C(=O)N2CCCC(CNS(C)(=O)=O)C2)c1` (stereo not given), the Percent Effect in assay [1] is 2.82%; in assay [2], -37.8%.

For the compound `CCS(=O)(=O)CCN1CCCC1c1noc(C2CC2)n1` (stereo not given), the Percent Effect in assay [1] is -2.94%; in assay [2], -0.711%.

For the compound `CC1CCCCN1Cc1ccc(-c2ccccc2C(=O)O)cc1` (stereo not given), the Percent Effect was 5.63% in assay [1] and 25% in assay [2].
